Screens from PubChem.
GPR151 ag – activators of human GPR151; Q8TDV0; PathHunter beta-arrestin GPR151 cells, luminescence; activation, % at 11.2 µM; 650,000 compounds, 1% hits; AID 1508602; in the data active means activation above about 4.9%;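 further: 0% = median of compound wells and 100% = cells with positive control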
MITF inh – human MITF inhibition, primary screen. O75030. AlphaScreen MITF homodimerization, bead proximity signal. inhibition, % at 2.6 µM. 650,000 compounds, 0.91% hits. AID 1259374; in the data active means inhibition above about 50%;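 further: 0% = vehicle wells with protein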
Target sequence (O75030 whole entry, looked up): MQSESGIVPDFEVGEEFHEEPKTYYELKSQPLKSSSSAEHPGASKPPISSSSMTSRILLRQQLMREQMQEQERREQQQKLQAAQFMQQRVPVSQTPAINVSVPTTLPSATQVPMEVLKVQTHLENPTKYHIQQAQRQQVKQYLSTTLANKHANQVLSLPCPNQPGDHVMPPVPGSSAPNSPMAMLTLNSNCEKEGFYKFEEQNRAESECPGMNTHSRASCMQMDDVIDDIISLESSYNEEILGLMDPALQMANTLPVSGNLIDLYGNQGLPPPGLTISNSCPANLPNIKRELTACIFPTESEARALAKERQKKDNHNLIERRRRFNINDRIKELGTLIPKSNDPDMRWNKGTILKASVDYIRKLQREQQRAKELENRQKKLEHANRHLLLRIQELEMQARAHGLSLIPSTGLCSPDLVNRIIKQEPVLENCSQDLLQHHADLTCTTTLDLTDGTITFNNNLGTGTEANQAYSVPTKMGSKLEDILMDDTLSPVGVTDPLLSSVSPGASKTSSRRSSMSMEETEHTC
FBW7 act – human FBW7 E3 ligase activation, primary screen. AlphaScreen FBW7–phospho-cyclin E peptide binding, activator screen. normalized activity (activation), % at 26.1 µM. 650,000 compounds, 0.13% hits; in the data active means normalized activity above about 1.9%;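 further: purified mutant Fbw7 with reduced substrate affinity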
TEAD-YAP block – TEAD-YAP interaction inhibition | HEK-TIYL cells, TEAD-Gal4/YAP UAS-luciferase luminescence | inhibition, % at 9.12 µM | 640,000 compounds, 1.4% hits | AID 1259422; in the data active means inhibition above about 32%;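 further: 0% = median of test compound wells and 100% = reference inhibitor wells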
MITF confirm – confirmation of human MITF inhibitors; shares compounds with MITF inh; AlphaScreen MITF homodimerization, biotin/His-MITF beads; inhibition, % at 2.6 µM; 4,700 compounds, 16% hits;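 active means inhibition above a cutoff derived from the DMSO control wells, cut at about 28% in these data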;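 further: 0% = MITF dimer wells with DMSO only; inhibitors lower the bead chemiluminescence by keeping MITF from dimerizing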
AS interf DR – counter-screen: compounds optically interfering with AlphaScreen. shares compounds with MITF inh. AlphaScreen optical interference counterscreen, cell-free. IC50, µM. 480 compounds, 6% hits. AID 1259373; call rule not given here
AlphaScreen intf2 – AlphaScreen optical interference, counter-screen | shares compounds with MITF inh | LysRS AlphaScreen counterscreen, signal interference, triplicate | inhibition, % at 2.6 µM | 4,700 compounds, 7.6% hits;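 active means inhibition above a cutoff derived from the DMSO control wells, cut at about 30% in these data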
The depositor's hits bear a star; . = no result given; ! = not confirmed by another sample. Sampled rows, rich in hits. Any-hit rate of the full collection: about 3.4%.

SMILES	GPR151 ag	MITF inh	FBW7 act	TEAD-YAP block	MITF confirm	AlphaScreen intf2	others
CC1CCCCN1CCCNC(=O)c1ccc2c(c1)NC(=O)c1ccccc1S2 (stereo not given)	0	6	1	0	.	.
O=C(N/N=C/C1CC2CCC1C2)c1ccc([N+](=O)[O-])cc1 (stereo not given)	-1	14	0	10	.	.
COc1ccc2nc(SCC(=O)Nc3ccccc3Br)[nH]c2c1	-2	23	0	7	.	.
COc1cc(CN2CCC(Cn3c(C)nc4ccccc43)CC2)cc(OC)c1	0	59*	0	9	8	16
CC(C)(C)c1nn2cnnc2n(/N=C/c2ccccc2I)c1=O	2	-1	0	3	.	.
CC(C)Cc1n[nH]c(=S)n1-c1ccccc1	0	-12	0	10	.	.
CCc1ccc(OCC(=O)Nc2cc(C)ccn2)cc1	1	51*	0	5	-13	-8
O=C(NCCOc1ccccc1)c1cccc(Nc2ccncn2)c1	1	81*	0	-55	-1	3
CC(CC(=O)Nc1ccc(S(=O)(=O)NCC2CCCO2)cc1)c1ccccc1 (stereo not given)	0	-8	0	10	.	.
COc1ccc(S(=O)(=O)Nc2cc3sc(=O)oc3c3ccccc23)cc1	0	-16	0	-4	.	.
C=CCc1ccccc1OCCOCCN1CCCCC1	-2	79*	0	2	11	25
COc1ccc2c(c1)C(C)=CC(C)(C)N2C(N)=S	1	72*	-2	1	65*	54*
O=C(c1cccnc1)N1CCN(Cc2cccc(Oc3ccccc3)c2)CC1	-1	70*	0	10	-5	3
CCC(CO)Nc1ccc2ncc(-c3cccc(Br)c3)n2n1 (stereo not given)	0	-5	0	1	.	.
COc1ccccc1NC(=O)CNCCCN1CCOCC1	4	61*	0	-4	7	9
O=C(Cn1cnc2c(oc3ccccc32)c1=O)Nc1ccc(F)cc1	0	-6	0	-3	.	.
CCOc1ccc(CN2CCN(Cc3cnc(N4CCOCC4)s3)CC2CCO)cc1 (stereo not given)	0	2	0	6	.	.
COc1cc(CN2CCc3c(nc(N4CCCC(C)C4)[nH]c3=O)C2)ccc1O (stereo not given)	0	4	0	-9	.	.
O=C(Nc1nc(-c2ccc(I)cc2)cs1)C1=COCCO1	5	10	0	-12	.	.
O=C(NCCc1c[nH]c2ccccc12)c1cc2nc(-c3ccc(Cl)cc3)cc(C(F)(F)F)n2n1	-1	1	0	5	.	.
Cc1ccc(-c2csc(NC(=O)COc3ccccc3C(C)(C)C)n2)cc1	-1	56*	1	-3	-5	-4
COc1ccc(C(=O)Nc2cc(C(=O)NCCSCc3ccccc3)ccc2N2CC3CC(C2)c2cccc(=O)n2C3)cc1 (stereo not given)	0	0	0	6	.	.
CN1CCN(CCNC(=O)c2cccc(CN(C(=O)c3nc4ccc(-c5cn[nH]c5)cc4s3)C3CC3)c2)CC1	0	78*	2	50*	72*	-14	AS interf DR=>6.5
COc1ccccc1Cn1c(SCC(=O)C(C)(C)C)nc2ccc(Br)cc2c1=O	2	17	0	2	.	.
Cc1cccc(NC(=O)c2ccc(N3C(=O)C4C5C=CC(C5)C4C3=O)cc2)c1 (stereo not given)	1	76*	0	-16	4	10
SMILES	GPR151 ag	MITF inh	FBW7 act	TEAD-YAP block	MITF confirm	AlphaScreen intf2	others
CCN1CCN(CCCCOc2cccc(C(C)=O)c2)CC1	1	59*	0	-7	10	18
O=C(CSc1ncccc1C(=O)NCc1ccccc1Cl)NCc1ccccc1	-2	12	0	-16	.	.
COc1ccc(OCCNCc2ccco2)cc1	2	52*	0	0	-18	-2
CCOc1ccccc1CN1CCN(Cc2cn(CC)nc2C)CC1CCO (stereo not given)	0	-9	0	-4	.	.
COCC(=O)N1CCN(Cc2nc3ccccc3[nH]2)CC1	2	58*	0	-5	3	15
Fc1ccc(CN2CCN(Cc3ccncc3)CC2)cc1	-1	83*	1	14	6	9
CC[C@H](C)[C@H](NC(=O)c1ccccc1)C(=O)NNC(=O)CC12CC3CC(CC(C3)C1)C2	0	4	0	-1	.	.
O=C(/C=C/c1ccco1)N1CCN(Cc2nc3ccccc3n2Cc2ccccc2)CC1	0	60*	-1	-22	12	29
C/C=C/c1ccc(OCCN(C)C)c(OC)c1	0	73*	0	2	6	9
O=C1C(=O)N(CCc2ccccc2)c2ccc(Br)cc21	1	17	0	27	.	.
COc1ccc(C)cc1NC(=O)CNCCN1CCOCC1	0	87*	0	-2	12	10
Cc1ccc2c(c1)C(C)CC(C)(C)N2C(=O)CNCCN1CCOCC1 (stereo not given)	0	87*	0	-8	10	23
COc1cc(CN2CCN(Cc3cc(OC)c4c(c3)OCO4)CC2)cc2c1OCO2	1	54*	0	-4	15	24
O=C(CC1S/C(=N/N=C2\CSC(=O)N2)NC1=O)Nc1ccccc1 (stereo not given)	3	65*	0	-2	66*	100*
COc1ccc(O)c(CN[C@H]2C[C@@H](C(=O)NC(C)C)N(Cc3ccc4ccccc4c3)C2)c1	0	-4	0	-1	.	.
Cc1cc(C)cc(C(=O)Nc2c3c(nn2-c2ccc(F)cc2)CSC3)c1	1	2	0	18	.	.
CCC(CC)C(=O)Nc1nnc(SCC(=O)NC2CCCC2)s1	0	61*	0	3	1	11
O=C(O)c1cc(-n2cccc2)ccc1Cl	1	79*	-1	1	64*	-2	AS interf DR=>6.5
Cc1ccc(C)c(NCC(O)CN2c3ccccc3Sc3ccccc32)c1 (stereo not given)	0	73*	0	6	1	3
NC(=O)c1ccc(-c2nc(NC3CC3)c3ncn(-c4ccsc4)c3n2)cc1	-2	11	0	14	.	.
COc1cc(OC)cc(C(=O)N2CCN(Cc3ccco3)CC2)c1	-2	59*	0	2	3	16
CC(C)C(Oc1cccc2ccccc12)C(=O)O (stereo not given)	-1	.	.	.	.	.
O=C(CN1CCN(Cc2cccc3ccccc23)CC1)c1ccco1	-1	67*	0	-1	6	10
C=CC(=O)Nc1cc([N+](=O)[O-])ccc1OC	1	-2	0	18	.	.
COCCNCCOCCOc1cc(C)cc(C(C)C)c1	-1	53*	0	1	5	6
O=C(COc1ccc(C2CCCCC2)cc1)Nc1c[nH]c(=O)[nH]c1=O	-2	18	1	-18	.	.
